Unmarked numbers belong to inactive results. The rule behind the calls is not given here.

Sequence of Pantothenate synthetase (Mycobacterium tuberculosis (strain ATCC 25618 / H37Rv)) (P9WIL5 whole entry, looked up): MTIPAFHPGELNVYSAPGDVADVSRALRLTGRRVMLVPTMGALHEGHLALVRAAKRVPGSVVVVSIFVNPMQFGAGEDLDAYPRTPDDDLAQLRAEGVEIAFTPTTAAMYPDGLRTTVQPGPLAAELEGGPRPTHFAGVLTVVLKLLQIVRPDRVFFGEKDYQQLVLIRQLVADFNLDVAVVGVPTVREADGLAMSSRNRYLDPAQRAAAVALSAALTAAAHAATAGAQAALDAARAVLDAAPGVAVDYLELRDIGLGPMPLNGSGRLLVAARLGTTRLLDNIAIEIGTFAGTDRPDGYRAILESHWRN

The assay has as its target Pantothenate synthetase (Mycobacterium tuberculosis (strain ATCC 25618 / H37Rv)) (UniProt P9WIL5). Put plainly: Coupled enzyme confirmation of inhibitors against recombinant Mtb PanC (AID 375).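 Note: 0% = full reaction with vehicle and 100% = no enzyme background.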 Particulars: coupled enzyme assay; at 10 µM, hits give high values.
In the case of `C[C@]12CCC(=O)C=C1CC[C@@H]1[C@@H]2C(=O)C[C@@]2(C)[C@H]1CC[C@]2(O)C(=O)CO`, the inhibition was 0%.

On to `Cc1nnc(SCC(=O)Nc2ccc(Br)cn2)[nH]c1=O`, for which the inhibition is 1%.

Consider `Cc1ccc(C(C(=O)NC2CCCCC2)N(C(=O)c2csnn2)C2CCCC2)o1` (centres undefined), for which the inhibition is 0%.

With `Cc1cccc(N2CCN(C(=O)c3ccc(NS(=O)(=O)c4c(C)noc4C)cc3)CC2)c1C`, the inhibition was 0%.

In the case of `COC(=O)C1CCN(C(=O)NC(C)(C)C)CC1`, the inhibition is 6%.

`COc1ccc(CCNC(=O)c2ccc(N3CCCC3=O)cc2)cc1OC`: the inhibition is 0%.

On to `COc1ccc(OC(C)C(=O)N2CC(C)OC(C)C2)cc1` (centres undefined), for which the inhibition is 10%.

In the case of `C=CCN1C(=O)C2(C(C#N)=C(N)Oc3n[nH]c(CCC)c32)c2ccccc21` (centres undefined), the inhibition is 0%.

Regarding `COc1cccc(C(=O)Nc2ccc(NC(C)=O)cn2)c1`, the inhibition was 0%.

`c1ccc(-c2nc3ccccc3nc2-c2ccccn2)nc1`: the inhibition is 0%.

As to `O=C(COC(=O)c1cnccn1)c1ccc(OC(=O)c2ccccc2)cc1`, the inhibition was 0%.

Turning to `O=C(CCn1c(=O)oc2ccccc21)NCc1ccco1`, the inhibition was 1%.

As for `CN(C)C(=O)N1CCCC(C(=O)NCc2ccccc2)C1` (centres undefined), the inhibition is 0%.

As for `CCOC(=O)c1sc2nc(NC(=O)COc3ccccc3)sc2c1C`, the inhibition was 0%.

Consider `O=C(CCCn1ncn2c(cc3occc32)c1=O)N1CCc2ccccc2C1`, for which the inhibition was 6%.

As for `NC(=O)NC(=O)CSc1cccc(C(F)(F)F)c1`, the inhibition is 0%.

Turning to `N#Cc1c(NCc2ccccc2)ccnc1NCc1cccnc1`, the inhibition was 0%.

As for `Cc1nc(CNS(=O)(=O)c2cc(C)c(C)cc2C)cs1`, the inhibition was 1%.

As to `Cc1csc(NC(=O)C(Cc2ccccc2)n2cccc2)n1` (centres undefined), the inhibition is 5%.

Turning to `CCN(C(=O)c1cc(Cl)ccc1OC)C1CCCCC1`, the inhibition is 0%.

With `CC1CCc2nc(NC(=O)CN3CCN(Cc4ccc5c(c4)OCO5)CC3)sc2C1` (centres undefined), the inhibition was 0%.

Turning to `CN1CCN(S(=O)(=O)c2ccc(NC(=O)c3ccc(F)cc3)cc2)CC1`, the inhibition is 0%.

Consider `CC(=O)NCCc1nc2ccccc2[nH]1`, for which the inhibition was 0%.

Consider `COc1cccc2cc(C(=O)OC3CCN(C)CC3)c(=O)oc12`, for which the inhibition was 9%.

For the compound `Cc1ccc(S(=O)(=O)N(CC(=O)N2CCOCC2)CC(=O)N2CCOCC2)cc1`, the inhibition is 0%.

As to `CN1CCN(Cc2nc3c(c(=O)[nH]c(=O)n3C)n2CCc2ccccc2)CC1`, the inhibition was 0%.

For `Cc1ccc(S(=O)(=O)N(C)CC(=O)NC2CCCC2)cc1`, the inhibition is 0%.

Turning to `FC(F)(F)c1nnc2sc(-c3cccs3)nn12`, the inhibition was 4%.

As to `COc1cccc(-n2c(C)nc3c(cnn3-c3ccc(C)cc3)c2=O)c1`, the inhibition was 3%.

As for `COc1ccc(-c2[nH]nc3c2C(c2ccncc2)C(C#N)=C(N)O3)cc1` (centres undefined), the inhibition is 0%.

Consider `COc1c(Br)cc2c(C)c(C(=O)O)oc2c1Br`, for which the inhibition is 2%.

As for `CCOC(=O)C1CCN(C(=O)C2CCN(S(=O)(=O)c3cc(Cl)ccc3Cl)CC2)CC1`, the inhibition is 12%.

On to `O=C(NCC(=O)N(c1ccc2c(c1)OCCO2)C(C(=O)NC1CCCC1)c1ccco1)c1ccco1` (centres undefined), for which the inhibition was 6%.

As to `Clc1ccc(C2Nc3ccccc3-n3cccc32)cc1` (centres undefined), the inhibition is 0%.

In the case of `CCCNC(=O)C1CCN(S(=O)(=O)c2ccc3nc4c(c(C(=O)O)c3c2)CCCCC4)CC1`, the inhibition was 0%.

For `COc1ccc(S(=O)(=O)N2CCOCC2)cc1C(=O)Nc1cc(C)on1`, the inhibition is 0%.

Consider `CS(=O)(=O)c1ccc2nc(NC(=O)C3C4C=CC(C4)C3C(=O)O)sc2c1` (centres undefined), for which the inhibition was 1%.

As for `CCOC(=O)c1ccc(NS(=O)(=O)c2ccc(SC)cc2)cc1`, the inhibition is 0%.

Turning to `Cc1cc(C)nc(NS(=O)(=O)c2ccc(N)cc2)n1`, the inhibition was 0%.

As usually defined, the inhibition is the relative decrease from the control value, in per cent.

The values are drawn from PubChem BioAssay.
